# Assay outcomes: PubChem BioAssay, National Center for Advancing Translational Sciences (NCATS)
# BAZ2B inh: BAZ2B (human) inhibition. Q9UIF8. AlphaScreen BAZ2B-H3K14Ac peptide displacement. Potency, µM (series often up to 114 µM), for inactives: at the highest dose activity change, negative = inhibition, hits mostly inhibitors. actives 4.4% (n = 360,000). AID 504333; also: % is scaled to controls: 0 for no effect and ±100 for the full control effect; nearly all actives have a fitted effect of over 60% in size
#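 Protein-peptide AlphaScreen: BAZ2B 50 nM, b-H3K14Ac 50 nM, 1x PBS pH 7.4 + 0.01% Tween-20. Preincubation 30 min RT; cpd 30 min RT (top 110 uM); beads 20 min RT, light-protected.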
# Sfp inh: Sfp phosphopantetheinyl transferase inhibition; Biochemical Sfp PPTase activity, qHTS; actives 3.5% (n = 310,000); AID 1490; Potency, µM, without a hit: largest response in the series, negative = inhibition, most hits filed as inhibitors; Q9F4F7;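 also: the enzyme is Sfp with the accession as filed and its product quenches rhodamine fluorescence; 0% = enzyme reaction without inhibitor and -100% = no enzyme wells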
#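 Buffer: 50 mM Hepes-Na pH 7.6, 10 mM MgCl2, 0.01% Nonidet P-40, 0.01% BSA. Enzyme 15 nM, pre-exposed to compound 15 min; substrates then added and fluorescence change tracked over 30 min.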
# HP1b binding inh: inhibitors of HP1-beta chromodomain binding to methylated histone tails; P83916; AlphaScreen HP1-beta / biotin-H3K9me3 peptide binding; Potency, µM (highest dose often 114 µM), for inactives: at the top dose activity change, negative = inhibition, usual class: inhibitors; actives 0.56% (n = 390,000); also: nearly all actives have a fitted effect of over 70% in size
# Target sequence (P83916 whole entry, looked up): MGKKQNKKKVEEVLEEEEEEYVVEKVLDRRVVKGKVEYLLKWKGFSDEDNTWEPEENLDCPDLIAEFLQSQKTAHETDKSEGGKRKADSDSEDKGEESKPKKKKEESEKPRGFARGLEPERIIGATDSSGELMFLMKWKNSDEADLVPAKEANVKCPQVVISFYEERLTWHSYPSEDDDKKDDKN
#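 AlphaScreen: HP1-beta (50 nM) preformed 30 min with biotin-H3(1-18)K9me3 peptide (50 nM) in PBS pH 7.4, 0.01% Tween-20. Compound added for 30 min at RT, then streptavidin donor/nickel chelate acceptor beads (10 ug/mL) for 30 min.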
# JMJD2A Tudor inh: inhibitors of human JMJD2A Tudor domain. AlphaScreen JMJD2A-Tudor / H3K4me3 peptide binding. Potency, µM (highest dose often 114 µM), without a hit: at the highest dose activity change, negative = inhibition, hits mostly inhibitors. actives 4.4% (n = 390,000). AID 504339; also: % is scaled to controls: 0 for no effect and ±100 for the full control effect; nearly all actives have a fitted effect of over 50% in size
# TDP1 inh: inhibitors of human tyrosyl-DNA phosphodiesterase TDP1. recombinant TDP1, AlphaScreen DNA substrate cleavage. Potency, µM (highest dose often 130 µM), without a hit: at the top dose activity change, negative = inhibition, most hits filed as inhibitors. actives 0.28% (n = 350,000); also: % is scaled to controls: 0 for no effect and ±100 for the full control effect; nearly all actives have a fitted effect of over 40% in size
#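 Recombinant E. coli-expressed Tdp1 (1 nM) preincubated with compound 15 min at RT, then 5'-biotin/3'-phosphotyrosine-FITC DNA substrate (15 nM) added for 5 min. AlphaScreen beads (10 ug/ml) added, 10 min RT; tyrosine-FITC cleavage read as signal loss.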
# G9a inh: blocks human histone lysine methyltransferase G9a | G9a H3K9 monomethylation, AlphaScreen, 2 h | Potency, µM (top dose mostly 102 µM), for inactives: at the top dose activity, negative = inhibition, usual class: inhibitors | actives 8.8% (n = 350,000); also: % is scaled to controls: 0 for no effect and ±100 for the full control effect; nearly all actives have a fitted effect of over 75% in size
# Target sequence (Q96KQ7 913-1193 limits assumed): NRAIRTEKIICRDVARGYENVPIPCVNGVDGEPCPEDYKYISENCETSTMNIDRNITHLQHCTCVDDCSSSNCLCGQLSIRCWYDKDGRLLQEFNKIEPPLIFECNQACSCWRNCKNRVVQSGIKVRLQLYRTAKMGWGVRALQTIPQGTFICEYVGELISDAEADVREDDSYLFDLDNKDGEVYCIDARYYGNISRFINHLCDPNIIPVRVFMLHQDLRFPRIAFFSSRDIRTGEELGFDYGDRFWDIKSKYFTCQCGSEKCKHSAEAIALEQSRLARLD
#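 Compounds were preincubated with 20 nM G9a for 15 min, after which biotinylated H3K9 peptide (500 nM) and SAM (20 uM) started a 2 h room-temperature reaction. Monomethylated product was quantified by antibody-based AlphaScreen chemiluminescence.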
# * = called active by the depositor; ? = inconclusive; . = no result shown; [ ] = remark or other dose. Sampled rows, rich in hits. Any-hit rate of the full collection: about 12%. Calls follow the shape of the dose curve; as a rule, active = well fitted curve in the direction sought with a large enough effect; inconclusive = small, poorly fitted or top-dose-only effect, or another doubt; inactive = no such curve, though single readings can be large; an effect the other way counts as inactive or inconclusive. Potency is read from the fitted curve at half-maximal effect.
SMILES,BAZ2B inh,Sfp inh,HP1b binding inh,JMJD2A Tudor inh,TDP1 inh,G9a inh
CSc1nc(C)cc(SCC(=O)N/N=C/c2ccccc2)n1,14%,-14%,13%,-21%,3%,10%
c1ccc(CCCN2CCN(c3ccccn3)CC2)cc1,?,-19%,?,25µM*,.,40µM*
O=C(c1ccco1)N1CCN(C(=O)c2cnn(-c3ccc(Cl)cc3)c2C2CCNCC2)CC1,-5%,1%,38%,-10%,1%,71µM*
COc1cc(O)c(C(=O)/C=C/c2ccc(O)c(OC)c2)c(OC)c1,.,-38%,.,.,10µM*,?
S=c1nc(-c2ccccc2)n(CCCN2CCOCC2)c2c1CCCC2,.,0%,-4%,-17%,-2%,8%[59 µM]
Cc1[nH]c2ccccc2c1N=Nc1ccc(F)cc1,32µM*,20%,?,89µM*,10%,40µM*
CC1=NC(=O)C(N=Nc2cccc(O)c2)N1c1ccccc1 (stereo not drawn),20µM*,-7%,?,32µM*,10%,?
COC(=O)c1ccc(NS(=O)(=O)c2ccc(S(=O)(=O)N3CCOCC3)cc2)cc1,.,.,13%,-13%,3%,.
O=C(NCc1ccncc1)c1ccc(Oc2ccccc2)cc1,-14%,-6%,1%,13µM*,5%,15%
CCCNC(=O)OC[C@H]1O[C@H](CCO/N=C/c2ccc(C(=O)N3[C@H](c4ccc(C)cc4)[C@@H](C)CC[C@H]3C(=O)OC)cc2)C=C[C@@H]1Oc1ccc(OC)cc1,-36%,22%,.,.,5%,71µM*
CC(=O)N(Cc1cc(=O)[nH]c2ccccc12)c1ccccc1C,-1%,-16%,-3%,?,.,25µM*
Cc1ccc(S(=O)(=O)NCCC(C)C)cc1[N+](=O)[O-],-1%,8%,7%,-19%,-3%,23%[59 µM]
COc1ccccc1OC(=O)CCc1nc2ccccc2s1,?,14µM*,51%,0%,3%,50µM*
Cc1ccc(NC(=O)c2csc(-c3ccccc3)c2C)cc1,0%,7%,17%,-14%,7%,9%[59 µM]
C[n+]1cn(/N=C/c2ccccc2)c2ccccc21,10%,3%,17%,?,5%,1.6µM*
COc1ccc(N2CCN(C(=O)c3[nH]c4ccc(OC)cc4c3C)CC2)cc1,?,-6%,?,28µM*,.,40µM*
COc1ccc(-c2nnc3n2N=C(c2ccccc2OC)CS3)c(OC)c1,.,-11%,.,-19%,9%,.
CSc1nc2sc3c(c2c(=O)n1C)CCC3,-13%,-3%,29%,-6%,1%,.
CC(=O)N1CCN(c2ccc(NCc3ccc(C)cc3)cc2)CC1,45µM*,40µM*,-24%,?,5%,13µM*
COc1ccc(OCCCC(=O)N2CCN(S(=O)(=O)c3cccc(F)c3)CC2)cc1,9%,.,-13%,-21%,0%,-8%
COc1ccc(C(=O)NCC2CCCN2S(=O)(=O)c2cccs2)cc1 (stereo not drawn),10%,.,15%,-14%,.,-28%
CCOc1ccccc1CN1CCNC(=O)C1CC(=O)NC1CCCCC1 (stereo not drawn),-18%,6%,40%,-27%,2%,-5%[0.0925 µM]
S=C(NNc1ccnc2cc(Cl)ccc12)Nc1ccc(Cl)cc1Cl,?,20µM*,?,?,.,?
COc1cc(/C=N/NS(=O)(=O)c2ccc(C)c([N+](=O)[O-])c2)ccc1O,.,-27%,15%,-9%,3%,?
Nc1ccccc1C(=O)N1CCc2ccccc21,10%,2%,42%,-10%,0%,.
SMILES,BAZ2B inh,Sfp inh,HP1b binding inh,JMJD2A Tudor inh,TDP1 inh,G9a inh
Cc1ccc(NC(=S)Nc2ccccn2)c(C)c1,-34%,-2%,15%,-17%,4%,?
Cc1ccc2nc(-c3ccc(C)o3)c(Nc3ccc4c(c3)OCO4)n2c1,.,.,19%,-26%,1%,.
COc1ccc(CN2C(=O)N(c3ccccc3)C(=O)C2c2ccccc2)cc1COc1ccc(NC(C)=O)cc1 (stereo not drawn),.,.,13%,-29%,0%,.
O=C(CC(C(=O)O)c1ccc(F)cc1)c1ccc(Cl)cc1 (stereo not drawn),-8%,8%,47%,-8%,.,9%
Cc1ccc(CSc2nnc3[nH]c(=O)cc(C)n23)cc1,4%,.,40%,-14%,5%,2%[59 µM]
CCOc1ccc(NC(=O)c2ccccc2NC(=O)CNC2CCCC(C)C2C)cc1 (stereo not drawn),.,.,37%,-3%,0%,.
Clc1ccc(-c2nc(Cc3ccccc3Cl)no2)cc1,316%,-6%,42%,4%,-4%,372%
CC1CCCCN1S(=O)(=O)c1ccc(C(=O)Nc2nnc(-c3ccncc3)o2)cc1 (stereo not drawn),.,0%,30%,?,10%,-7%
COc1ccc(Br)cc1CN(C)CC(=O)Nc1cccc(S(=O)(=O)N2CCCC2)c1,.,.,?,25µM*,2%,.
NC(=O)c1cc(-c2csc(-c3cccnc3)n2)ccc1O,-22%,?,31%,-14%,6%,32µM*
S=C(N=Nc1ccccc1)NNc1ccccc1,35µM*,-14%,16µM*,25µM*,11%,10µM*
O=C(N/N=C/c1ccc(O)c(O)c1)c1cccc(S(=O)(=O)N2CCCC2)c1,-38%,.,-23%,7.9µM*,7%,40µM*
CCOCCCNC(=O)/C(C#N)=C/c1cc(C)c(O)c(C)c1,-8%,13%,53%,-12%,-2%,-50%
O=C(NC1CCS(=O)(=O)C1)c1ccc(Br)s1 (stereo not drawn),.,.,11%,-7%,100µM*,.
CC[C@@]12C(=O)N(c3cccc(Cl)c3)C(=O)N1[C@H](c1ccc(Br)cc1)[C@@H]1C(=O)N(C(C)(C)C)C(=O)[C@@H]12,11%,.,9%,79µM*,0%,-10%[2.33 µM]
CCN(C(=O)Cc1cccs1)c1nnc(-c2cccnc2)s1,?,-11%,34%,-19%,7%,2.8µM*
CC(=O)Nc1ccc(S(=O)(=O)N2CCC(C(=O)NCCC(=O)NCc3ccccc3)CC2)cc1,-8%,9%,-1%,-24%,1%,77%
CC1=C(c2ccc(C)c(C)c2)S(=O)(=O)N=C1N1CCC(C(=O)NCc2ccc(N(C)C)cc2)CC1,?,.,-29%,?,6%,4%[59 µM]
S=C(NCCc1ccc(Cl)cc1)NCc1ccco1,-35%,?,-14%,-32%,-5%,50µM*
O=C(CN1CCN(S(=O)(=O)c2ccc3ccccc3c2)CC1)Nc1ccc(N2CCOCC2)cc1,-38%,14%,-9%,-44%,5%,40µM*
CCOC(=O)C1CCN(C(=O)CC(C)S(=O)(=O)c2ccc3c(c2)NC(=O)CO3)CC1 (stereo not drawn),-3%,9%,32%,-13%,1%,71µM*
COCCNC(C)C(=O)Nc1ccc(Br)cc1 (stereo not drawn),50µM*,-26%,-35%,4µM*,2%,11µM*
